Experimental data reported in paper PMC5540273 (PLoS ONE, 2017).

Legend:
Details in all cases: concentration: 1 μM, replicates: in singlicate; n = 1
[1] = system: BUB1
[2] = system: CAMK1B
[3] = system: CAMK1D
[4] = system: CAMK1G
[5] = system: CAMK1
[6] = system: CAMK2A
[7] = system: CAMK2B
[8] = system: CAMK2D
[9] = system: CAMK2G
[10] = system: CAMK4
[11] = system: CAMKK1
[12] = system: CAMKK2
[13] = system: CASK
[14] = system: T1, CDC2L1
T1 construct: gene CDK11B

[15] = system: CDC2L2
[16] = system: T2, CDC2L5
T2 construct: gene CDK13

[17] = system: T3, CDK11
T3 construct: gene CDK19

[18] = system: CDK2
[19] = system: CDK3
[20] = system: CDK4-cyclinD1
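Note: KINOMEscan kinase panel screen.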

SMILES	%Inh [1]	%Inh [2]	%Inh [3]	%Inh [4]	%Inh [5]	%Inh [6]	%Inh [7]	%Inh [8]	%Inh [9]	%Inh [10]	%Inh [11]	%Inh [12]	%Inh [13]	%Inh [14]	%Inh [15]	%Inh [16]	%Inh [17]	%Inh [18]	%Inh [19]	%Inh [20]
O=C(c1ccc(-c2cc(-c3c[nH]nc3-c3ccccn3)ccn2)cc1)N1CCOCC1 [GW812171]	20%	0%	21%	0%	14%	0%	0%	0%	0%	0%	0%	0%	4%	0%	2%	11%	0%	0%	0%	0%
O=C(Nc1n[nH]c2cc(-c3cccc(F)c3)ccc12)C1CC1 [SB-735464]	0%	0%	22%	0%	31%	19%	1%	0%	27%	0%	18%	14%	10%	2%	9%	23%	0%	27%	0%	8%
Cn1cc(-c2ccc3c(c2)CCN3C(=O)Cc2ccccc2Cl)c2c(N)ncnc21 [GSK2608885]	25%	33%	22%	13%	44%	0%	0%	17%	34%	0%	25%	28%	0%	0%	14%	0%	0%	0%	0%	0%
CC(=O)Nc1ccc(COc2ccc(Nc3ccnc4cc(-c5ccccn5)ccc34)cc2)cc1.Cl [GW440148]	5%	23%	10%	7%	20%	0%	0%	18%	21%	0%	4%	26%	1%	12%	11%	0%	17%	1%	0%	0%
COc1ccc(Nc2ncc(C#N)c(Nc3ccccc3C(N)=O)n2)cc1N1CCN(C)CC1.Cl [GSK1558669]	87%	100%	99.1%	83%	95.6%	92.5%	78%	83%	86%	0%	96.9%	98.5%	75%	0%	1%	69%	0%	96.3%	90%	94.8%
O=C(NOCC1CC1)c1ccc(F)c(F)c1Nc1ccc(I)cc1Cl	0%	0%	0%	0%	0%	0%	0%	0%	0%	32%	0%	0%	3%	0%	0%	0%	12%	0%	0%	0%
c1ccc(-c2cc(-c3c[nH]nc3-c3ccccn3)ccn2)cc1 [GW576604]	34%	10%	14%	0%	14%	0%	0%	10%	30%	0%	5%	24%	0%	0%	16%	0%	11%	13%	0%	0%
CCCCCc1nc2c(N)ncnc2n1CCCCC [SKF-97255]	0%	0%	0%	15%	0%	0%	0%	6%	0%	21%	0%	0%	25%	0%	0%	0%	10%	0%	9%	0%
COCCNC(=O)c1ccc(-c2cc(C(=O)NC3CC3)cc(F)c2C)cc1 [GW868318]	51%	5%	10%	0%	14%	7%	10%	8%	13%	7%	3%	16%	16%	3%	15%	33%	6%	12%	11%	24%
CN1c2ccc(CNc3ccc(F)cc3)cc2-c2c(cnn2C)S1(=O)=O	0%	0%	50%	0%	63%	0%	1%	4%	0%	0%	0%	0%	22%	0%	0%	15%	0%	0%	0%	13%
CNc1ncnc2[nH]ncc12 [SKF-18355]	20%	0%	0%	0%	0%	0%	0%	0%	0%	0%	0%	0%	22%	0%	0%	0%	0%	0%	12%	0%
COc1ccc(Nc2nccc(N3CCC(NC(=O)Nc4cccc(C(C)=O)c4)C3)n2)cc1 (stereo not drawn) [GSK1379731]	0%	13%	40%	0%	37%	0%	0%	1%	11%	0%	0%	1%	0%	0%	0%	0%	79%	0%	0%	2%
CCc1nc(-c2cccc(C)c2)c(-c2ccnc(NCc3ccccc3)c2)s1	18%	0%	6%	9%	40%	11%	0%	0%	10%	0%	3%	12%	16%	0%	5%	11%	0%	0%	9%	0%
Cc1c(Cn2c(C)nn3c(=O)cc(N4CCOC(C)C4)nc23)cccc1C(F)(F)F (stereo not drawn) [GSK2344444]	0%	10%	9%	0%	0%	0%	0%	0%	10%	0%	0%	0%	0%	0%	0%	0%	0%	0%	4%	0%
O=C(NCCNc1ccnc(Nc2ccc(F)cc2)n1)Nc1ccccc1F [GSK1379880]	31%	0%	0%	0%	0%	0%	0%	0%	0%	0%	0%	0%	1%	0%	9%	0%	0%	0%	20%	0%
